Data published in PubChem BioAssay AID449739 (Vanderbilt High Throughput Screening Facility, 2010).
The campaign covered roughly 100,000 compounds. About 4,200 (4.2%) were called active.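 How the source made its calls: active means single-dose well whose peak fluorescence ratio is a statistical outlier from its plate by either plate-standardised score or position-corrected B-score; inactive means the rest.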 This excerpt belongs to a sample that is enriched for actives.

What follows are compounds tested against Voltage-dependent T-type calcium channel subunit alpha-1H (Homo sapiens) (UniProt O95180) (assay: Cav3.2 calcium influx blockers – cell-based, Fluo-4 calcium fluorescence, FDSS, MLSMR library, primary screen (AID 449739)). Conditions: Cav3.2-expressing cells, at 10 µM, stronger effect = lower value.
Sequence of Voltage-dependent T-type calcium channel subunit alpha-1H (Homo sapiens) (O95180 whole entry, looked up): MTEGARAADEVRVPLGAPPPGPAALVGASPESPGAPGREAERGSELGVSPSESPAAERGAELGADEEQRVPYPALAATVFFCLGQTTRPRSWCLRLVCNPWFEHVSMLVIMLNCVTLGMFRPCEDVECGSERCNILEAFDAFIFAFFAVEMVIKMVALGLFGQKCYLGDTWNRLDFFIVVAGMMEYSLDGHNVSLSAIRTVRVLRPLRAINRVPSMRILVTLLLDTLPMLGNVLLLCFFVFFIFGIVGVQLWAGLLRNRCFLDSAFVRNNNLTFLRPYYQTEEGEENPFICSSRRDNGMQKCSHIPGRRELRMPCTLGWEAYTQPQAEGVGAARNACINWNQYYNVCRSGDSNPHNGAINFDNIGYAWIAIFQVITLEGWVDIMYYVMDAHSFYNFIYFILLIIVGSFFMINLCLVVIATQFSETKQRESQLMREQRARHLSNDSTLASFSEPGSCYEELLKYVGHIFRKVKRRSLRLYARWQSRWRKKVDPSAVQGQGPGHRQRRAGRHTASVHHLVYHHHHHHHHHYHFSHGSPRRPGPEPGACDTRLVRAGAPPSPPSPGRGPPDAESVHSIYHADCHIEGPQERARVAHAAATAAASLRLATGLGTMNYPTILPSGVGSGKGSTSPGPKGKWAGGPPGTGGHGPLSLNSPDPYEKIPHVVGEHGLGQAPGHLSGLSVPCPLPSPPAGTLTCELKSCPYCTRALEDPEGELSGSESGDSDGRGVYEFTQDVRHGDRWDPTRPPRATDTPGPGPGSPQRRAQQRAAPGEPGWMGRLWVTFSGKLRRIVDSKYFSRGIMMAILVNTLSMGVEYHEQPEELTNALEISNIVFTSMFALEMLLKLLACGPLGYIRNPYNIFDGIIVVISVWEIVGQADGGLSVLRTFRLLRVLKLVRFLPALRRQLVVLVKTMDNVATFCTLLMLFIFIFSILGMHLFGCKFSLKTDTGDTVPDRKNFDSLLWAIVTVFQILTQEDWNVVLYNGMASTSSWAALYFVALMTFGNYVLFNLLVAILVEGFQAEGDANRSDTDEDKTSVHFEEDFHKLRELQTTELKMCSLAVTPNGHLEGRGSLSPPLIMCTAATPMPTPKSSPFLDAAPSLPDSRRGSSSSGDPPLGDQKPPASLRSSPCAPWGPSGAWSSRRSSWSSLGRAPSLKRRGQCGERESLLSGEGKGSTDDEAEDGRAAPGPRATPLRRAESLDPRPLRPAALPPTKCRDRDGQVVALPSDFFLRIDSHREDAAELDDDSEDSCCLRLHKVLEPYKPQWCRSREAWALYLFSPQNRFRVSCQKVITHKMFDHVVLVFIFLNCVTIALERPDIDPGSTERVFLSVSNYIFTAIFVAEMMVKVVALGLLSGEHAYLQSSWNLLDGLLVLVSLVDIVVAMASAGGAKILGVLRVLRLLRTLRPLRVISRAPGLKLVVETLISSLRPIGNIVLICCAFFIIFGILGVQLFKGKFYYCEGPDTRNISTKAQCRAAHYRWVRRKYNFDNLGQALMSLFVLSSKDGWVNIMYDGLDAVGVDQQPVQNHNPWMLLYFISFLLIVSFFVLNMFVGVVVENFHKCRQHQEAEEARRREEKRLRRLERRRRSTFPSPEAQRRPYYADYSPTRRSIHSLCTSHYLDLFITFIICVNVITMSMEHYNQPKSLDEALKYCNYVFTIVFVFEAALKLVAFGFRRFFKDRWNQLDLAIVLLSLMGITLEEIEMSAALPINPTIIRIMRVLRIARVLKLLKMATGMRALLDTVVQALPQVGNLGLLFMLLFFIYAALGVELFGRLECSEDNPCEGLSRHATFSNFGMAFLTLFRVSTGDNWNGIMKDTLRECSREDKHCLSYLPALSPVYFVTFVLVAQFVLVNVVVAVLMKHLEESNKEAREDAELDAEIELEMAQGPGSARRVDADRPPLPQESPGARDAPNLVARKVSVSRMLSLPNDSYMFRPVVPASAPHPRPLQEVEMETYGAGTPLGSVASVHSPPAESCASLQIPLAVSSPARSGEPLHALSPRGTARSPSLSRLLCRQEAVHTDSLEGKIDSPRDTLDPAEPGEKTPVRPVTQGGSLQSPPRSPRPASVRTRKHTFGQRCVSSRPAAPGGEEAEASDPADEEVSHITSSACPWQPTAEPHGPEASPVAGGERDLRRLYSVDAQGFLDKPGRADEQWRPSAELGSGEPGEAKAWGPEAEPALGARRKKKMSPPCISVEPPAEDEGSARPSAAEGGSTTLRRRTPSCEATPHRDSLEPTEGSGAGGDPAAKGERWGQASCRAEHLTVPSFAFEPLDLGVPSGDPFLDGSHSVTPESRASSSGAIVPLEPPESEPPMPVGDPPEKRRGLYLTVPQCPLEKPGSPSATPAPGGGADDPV

SMILES | B-score
O=C(COc1ncnc2c(Cl)cc(Cl)cc12)N1CCN(S(=O)(=O)c2ccccc2)CC1 | 0.727 (inactive)
COC(=O)C1=C(C)Nc2ncnn2C1c1ccco1 (stereo not drawn) | -0.126 (inactive)
C#CCNC(=O)[C@H](Cc1ccc(C(=O)c2ccccc2)cc1)NC(=O)OC(C)(C)C | 0.229 (inactive)
C/C=C(/C)C(=O)Nc1cccc(C2=NOC3(C2)C[C@@H](C(N)=O)N(C(=O)C2(C)CC2)C3)c1 (stereo partly drawn) | -0.695 (inactive)
COc1cccc(/C=N/NC(=O)C(=O)N2CCCC2)c1 | 1.2 (inactive)
NC(=O)C1=C[C@@H](c2csc3ccccc23)C[C@@H](OCc2ccc(CO)cc2)O1 | -0.0524 (inactive)
COc1cc(/C=C/CO)cc(OC)c1O[C@@H]1O[C@H](CO)[C@@H](O)[C@H](O)[C@H]1O | 0.144 (inactive)
CC(C)CNC(=O)CC(c1ccccc1)c1c(O)ccc2ccccc12 (stereo not drawn) | -6.12 (active)
Cc1nn(CC(=O)Nc2nc3ccccc3s2)c(C)c1[N+](=O)[O-] | -1.65 (inactive)
C=C(C)Cn1c(SCC(=O)NCc2ccco2)nc2sc3c(c2c1=O)CCC3 | -0.92 (inactive)
COc1ccccc1CNC(=O)c1ccc(SC)cc1OC | -2.74 (inactive)
CC1CCN(C(NC(=O)c2ccco2)C(=O)c2ccccc2)CC1 (stereo not drawn) | -1.33 (inactive)
CCOc1ccccc1N(CC(=O)NC1CCCCC1)C(=O)CCCC(=O)Nc1ccccn1 | -8.92 (active)
O=C(O)C1CC=C(Cl)CC1C(=O)NCc1ccccc1 (stereo not drawn) | 0.671 (inactive)
CC(C)Nc1ncnc2c1nnn2Cc1ccccc1 | 0.849 (inactive)
O=c1c2ccccc2nc2n1C(CSc1ccc(F)cc1)CN2 (stereo not drawn) | 1.22 (inactive)
CCS(=O)(=O)n1nc(-c2ccc(OC)cc2)nc1SC | -0.316 (inactive)
CSc1ccc(S(=O)(=O)NC2CCCCC2)cc1 | -0.215 (inactive)
CCN(CC)C(=O)CC(c1ccc2c(c1)OCO2)c1c(OC)cc(OC)c2c(-c3ccccc3)cc(=O)oc12 (stereo not drawn) | -1.45 (inactive)
O=C(CCNS(=O)(=O)c1ccccc1C(F)(F)F)NCc1ccc2c(c1)OCO2 | -0.223 (inactive)

SMILES | B-score
O=C(C1=C[C@H](c2coc3ccccc3c2=O)C[C@H](OCc2ccc(CO)cc2)O1)N1CCOCC1 | 0.0258 (inactive)
COC(=O)C(NC(=O)c1ccc(OC)cc1)(Nc1ncc(S(=O)(=O)c2ccc([N+](=O)[O-])cc2)s1)C(F)(F)F (stereo not drawn) | -8.97 (active)
N#Cc1nc(Cc2ccccc2)oc1NCCc1ccccc1 | -6.7 (active)
Cc1cc(C)cc(N(CC(=O)N2CC=C(c3ccccc3)CC2)S(=O)(=O)c2c(C)noc2C)c1 | -4.03 (active)
CC(C)c1ccc(N2CCN(C(=O)c3ccccc3NC(=O)/C=C(\C(=O)O)c3ccccc3)CC2)cc1 | -0.303 (inactive)
C/C(=N\NC(=O)c1ccccc1C)c1ccc(N2CCOCC2)cc1 | -0.0283 (inactive)
CCOC(=O)C1=C(CSc2nccn2C)NC(=O)NC1c1ccc(OC)cc1 (stereo not drawn) | 0.905 (inactive)
Cc1ccccc1C(=O)N1CCC(C(=O)Nc2ccc(S(=O)(=O)N(C)C(C)C)cc2)CC1 | 0.159 (inactive)
Cc1nc(-c2ccc(Cl)cc2)sc1C1(C)CC(c2ccc(Br)cc2)=NO1 (stereo not drawn) | -0.405 (inactive)
COc1ccc(-c2cc(C(=O)n3cnc4ccccc43)c3ccccc3n2)cc1 | -0.0392 (inactive)
CCOc1ccccc1Oc1cn[nH]c1-c1ccc(OC)cc1O | -3.81 (active)
CC(C)NC(=O)CSc1ccccc1C(=O)NCc1ccc2c(c1)OCO2 | 0.374 (inactive)
CCOC(=O)C1C(=O)NCC1c1ccccc1 (stereo not drawn) | 0.378 (inactive)
CC(C)n1cnc2c(Nc3cccc(Cl)c3)nc(N(CCO)CCCO)nc21 | -0.405 (inactive)
CCN(CC)CCC(c1cc(OC)c(OC)c(OC)c1)c1c(OC)cc(OC)c2c(-c3ccccc3)cc(=O)oc12 (stereo not drawn) | -1.5 (inactive)
O=C(Nc1ccn(Cc2ccccc2F)n1)c1ccc(COc2ccc(Cl)cc2Cl)o1 | -5.79 (active)
O=C(CCCn1c(=O)[nH]c2cc(Cl)ccc2c1=O)NCCN1CCN(c2ccccc2)CC1 | 0.27 (inactive)
Cc1nn2c(c1-c1ccccc1)N=C(c1ccco1)CC2c1ccccc1 (stereo not drawn) | -4.41 (active)
CCOc1ccc(C(=O)NC2CCN(C(=O)Nc3ccccc3OC)CC2)cc1 | 1.41 (inactive)
Cc1cccc(N(CC(=O)N2CCOCC2)S(C)(=O)=O)c1 | 0.326 (inactive)

SMILES | B-score
O=C(NC1CCCCC1)N1CCc2[nH]c3ccccc3c2C1 | -0.408 (inactive)
CCNc1nc(N)nc(-c2cc(Cl)ccc2OC)n1 | 0.499 (inactive)
CCO[C@@H]1OC(C(=O)NC2CC2)=C[C@H](C)[C@H]1CCCO | 0.361 (inactive)
FC(F)(F)c1nc2ccccc2nc1N/N=C/c1ccc(Cl)cc1 | -0.00807 (inactive)
COc1ccc(C(C(=O)NCc2ccccc2)N(Cc2cccs2)C(=O)c2cnccn2)cc1 (stereo not drawn) | -0.0118 (inactive)
COc1cc(C(=O)N2CCN(C/C=C/c3ccccc3)CC2)cc(OC)c1C | -0.741 (inactive)
COc1ccc(C2/C=C\CN(CC(C)C)CC(=O)N2Cc2ccc(F)cc2)cc1 (stereo not drawn) | -0.399 (inactive)
Cc1nn(-c2ccccn2)c2c1C(c1ccncc1)C1=C(CC(C)(C)CC1=O)N2 (stereo not drawn) | 0.727 (inactive)
COc1cc(OC)c(/C=N/NC(=O)c2ccc([N+](=O)[O-])cc2)cc1Br | -0.234 (inactive)
Cc1ccc(C)n1C(Cc1ccccc1)C(=O)O (stereo not drawn) | 1.91 (inactive)
Cc1cc(N2C(=O)C(=O)/C(=C(/O)c3ccc(Cl)cc3)C2c2cccc(Br)c2)no1 (stereo not drawn) | -7.89 (active)
Cc1ccc(-n2c(C)cc(/C=C(\C#N)C(=O)NCC3CCCO3)c2C)cc1 (stereo not drawn) | -1.95 (inactive)
CCOC(=O)c1ccc(NC(=O)c2c(N)n(C)c(=O)[nH]c2=O)cc1 | -2 (inactive)
Cc1cc(NC(=O)CCC(=O)N(CC(=O)NCC2CCCO2)c2ccccc2C)no1 (stereo not drawn) | 0.22 (inactive)
CC(C)Oc1ccc(CCc2n[nH]c(=S)n2Cc2ccccc2)cc1 | -1.48 (inactive)
O=C(Cc1ncc(C(F)(F)F)cc1Cl)Nc1cccc(Br)c1 | -4.67 (active)
C=CC(COCc1ccccc1)N(Cc1ccccc1)S(=O)(=O)c1ccccc1Br (stereo not drawn) | -0.978 (inactive)
CC(=O)c1cnn(-c2cc(Oc3ccc(F)cc3)ncn2)c1C | -0.109 (inactive)
